# PubChem BioAssay AID1578 (Sanford-Burnham Center for Chemical Genomics, 2009)
# Hit rate of the full screen: of about 290,000 compounds, about 3,000 (1%) were called active. Only a selection was taken, and actives are over-represented in it overall. Values without a mark were called inactive. Rule as the data show it: active = inhibition mostly above about 36% (no sharp cut-off); inactive = mostly below about 34%.
# Assay: inhibition of NOD1-driven NF-kB reporter – cell-based, luminescence, uHTS, primary screen (AID 1578);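 also: HEK-293T reporter cells stimulated with the NOD1 agonist gamma-tri-DAP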
# Conditions: NOD1-driven NF-kB luciferase reporter cells, at 4 µM, hits give high values
row,Structure (SMILES),inhibition
1,COc1ccc(/C=N/Nc2nncc3ccccc23)cc1,0.2%
2,CCCCCCc1cc2cc(C(N)=O)c(=N)oc2cc1O,12.9%
3,Cc1cc(/C=c2\sc3nc4ccccc4n3c2=O)c(C)n1-c1ccc(C(=O)O)cc1,20.6%
4,Cc1ccc(/C=N/NC(=O)CNC(=O)c2ccc(S(=O)(=O)N3CCCC3)cc2)o1,-10.1%
5,O=C(CCC(=O)NC1CCCCCC1)Nc1nnc(C(F)(F)F)s1,-18.1%
6,O=C(NCCSc1ccc(Br)cc1)c1ccc2nc[nH]c2c1,-38.2%
7,CC(C)N=C(NS(=O)(=O)c1ccccc1)C(Cl)(Cl)Cl,62.8% (active)
8,CCS(=O)(=O)c1ccc(N=Nc2ccc(O)c3ncccc23)c(OC)c1,-30%
9,COCCNC(=O)[C@@]1(C)C=C[C@@H](Cc2ccccc2)N1C(=O)c1ccccc1,-45.4%
10,CCC(C)N1C(=O)CCC1C(=O)N1CCN(c2ccccc2F)CC1 (stereo unspecified),2.8%
11,CCCCNC(=O)C1CCN(C(=O)C2CCN(S(=O)(=O)c3ccc(C)cc3)CC2)CC1,-21.1%
12,O=C1NC(=S)S/C1=C\c1ccc(SCc2ccco2)o1,-10.8%
13,CS(=O)(=O)c1nc(-c2ccccc2)cc(-c2ccccc2)c1C#N,68.3% (active)
14,CN(C)C(=O)CN1CCN(c2nc3nonc3nc2N2CCCCC2)CC1,-28.9%
15,Cc1c(C(=O)N2CCOCC2)sc(NC(=O)c2ccc([N+](=O)[O-])cc2)c1C#N,-2.6%
16,Oc1c(N=Nc2ccccn2)ccc2ccccc12,96.4% (active)
17,N#CCSc1nc2c(sc(=S)n2Cc2ccco2)c(=O)n1-c1ccc(F)cc1,66.5% (active)
18,CC(=O)NCc1ccc(-c2csc(N)n2)s1,1.1%
19,O=C(O)CSc1nnc(-c2ccc3c(c2)OCO3)o1,4.3%
20,Cn1c(SCC(=O)NC(=O)CN2CCCC2=O)nnc1-c1ccc(F)cc1,-11.6%
21,O=S(=O)(NCc1ccc(F)cc1)c1ccc(-n2cnnn2)cc1,-14.1%
22,COc1ccc2cc(C(=O)/C=C/c3cc(OC)c(OC)c(OC)c3)ccc2c1,52.7%
23,COC(=O)c1ccc(NC(=O)CNC(=O)C2CCCCC2)cc1,-20.7%
24,COc1ccc(/C=N/NC(=O)c2cccnc2)cc1O,20%
25,COc1ccccc1C(=O)Nc1ccccc1C(=O)NCc1ccco1,25.7%
26,Cc1ccc(C(=O)CC2(O)C(=O)N(C)c3ccccc32)s1 (stereo unspecified),-9.2%

row,Structure (SMILES),inhibition
1,Cc1cc(C(=O)CCl)c(C)n1-c1cccc([N+](=O)[O-])c1,77.4% (active)
2,CCCCCCc1cc2cc(C(=O)Nc3ccccc3OC)c(=O)oc2cc1O,-4.9%
3,CC(CNC(=O)COc1ccccc1)OC(=O)Nc1cccc(Cl)c1 (stereo unspecified),16.6%
4,O=C(c1cccc([N+](=O)[O-])c1)c1ccccn1,-6.3%
5,O=C(O)c1cc(-c2ccc(Cl)cc2)n(-c2ccccc2)n1,-29.5%
6,Cc1nc2sc(-c3ccccc3)cc2c(=O)n1N,29.8% (active)
7,O=S(=O)(Nc1ccc2c(c1)CCC2)c1cccs1,11.6%
8,CC(=O)N(c1ccc(N(C(C)=O)S(=O)(=O)c2cccs2)cc1)S(=O)(=O)c1cccs1,3%
9,O=C(Nc1ccc(C(=O)O)cc1)Nc1cccc([N+](=O)[O-])c1,-12.4%
10,COc1ccccc1N1Cc2ccc(OC)c(OC)c2C1=O,-5.2%
11,COC(=O)Nc1nc(-c2ccc(F)cc2)c(C)s1,-56.3%
12,COc1cc(/C=N/Nc2ccc(C(=O)O)cc2)ccc1O,-8.3%
13,CCOc1cccc2sc(N(CCN(C)C)C(=O)CCS(=O)(=O)c3ccccc3)nc12,-29%
14,CN(CCOCCOc1ccc(Cl)cc1Br)Cc1ccccc1,-30.1%
15,Cc1ccc(S(=O)(=O)N(C)C)cc1NC(=O)CN1C(=O)NC2(CCCCCC2)C1=O,-38.1%
16,COc1cc(C2C(C#N)=C(N)N(c3cccnc3)C3=C2C(=O)CC(C)(C)C3)ccc1O (stereo unspecified),9.6%
17,CCc1c(C)nc2ncnn2c1NCCc1ccccc1,24%
18,COc1cc(/C=C/C(=O)O)cc(S(=O)(=O)N2CCc3ccccc3C2)c1OC,-13.2%
19,CCO[C@H]1OC(C(=O)O)=C[C@@H](c2ccc3c(c2)OCO3)[C@@H]1CCCO,-10.4%
20,CCOC(=O)CN1C(=O)S/C(=C/c2ccc(O)c([N+](=O)[O-])c2)C1=O,-4.5%
21,COCCn1c(C)cc(/C=C2/NC(=O)N(c3ccc(Cl)cc3)C2=O)c1C,-49.9%
22,O=C(Nc1ccc(Cl)cc1)Nc1cccnc1,-14.9%
23,COc1cccc(C(=O)NCCCNC(=O)c2ccco2)c1,9.1%
24,O=C(Nc1cn(-c2ccccc2)nc1-c1ccc(Cl)cc1)c1ccccc1,-1.1%
25,CSCCC(NC(=O)C1CCC(C)CC1)C(=O)N1CCN(c2ccccn2)CC1 (stereo unspecified),4.8%
26,CN(CCCCCCCCC(=O)/C=N/O)Cc1ccccc1,-3.1%

row,Structure (SMILES),inhibition
1,C=CCNc1nnnc2c1sc1nc(N3CCOCC3)c3c(c12)CCCC3,-1.1%
2,CCOc1cccc(N2C(=O)CC(NCc3ccc(S(N)(=O)=O)cc3)C2=O)c1 (stereo unspecified),-9.2%
3,CN(c1cc(=O)n2ccccc2n1)C1CCCCC1,-27.9%
4,Cc1ccccc1Nc1n[nH]c(C)c1[N+](=O)[O-],-24.5%
5,CCOC(=O)c1ccc(NC(=O)C2(c3ccccc3)CCCC2)cc1,14%
6,COC(=O)c1cccc(NC(=O)/C(=C\c2ccccc2)NC(=O)c2ccccc2Cl)c1,-35.1%
7,CN(Cc1cccnc1)C(=O)c1cc(COc2ccc3c(c2)CCCC3)on1,-46.9%
8,Cc1scc(C(=O)Nn2cnnc2)c1-c1ccccc1,-12.5%
9,CCOc1ccc(NC(=O)CSc2nnc(N)s2)c([N+](=O)[O-])c1,-24.6%
10,Cc1[nH]nc(SCC(=O)Nc2cccc(O)c2)c1[N+](=O)[O-],-37.4%
11,Cc1nc2ccc(NC(=O)c3ccc(S(=O)(=O)N(C)c4ccccc4)cc3)cc2s1,17.6%
12,CN(C)c1ccc(Nc2ncnc3ccc(Br)cc23)cc1,53.8%
13,COC(=O)c1sccc1NC(=O)CSc1ccccc1NS(=O)(=O)c1ccc(Cl)cc1,44.2%
14,Cc1sc2ncnc(NCc3ccco3)c2c1C,-21.2%
15,O=C(c1cc(-c2ccc(F)cc2)on1)N1CCCCCC1,-53.7%
16,O=C(NCCc1csc(-c2ccccc2)n1)c1c(F)cccc1Cl,-7.4%
17,COc1ccccc1NC(=O)c1sc2ncn(Cc3ccc(C)cc3)c(=O)c2c1C,-43.8%
18,CCNCc1cc(Cl)cc(OC)c1OC(C)C,17.6%
19,CC(Oc1ccc(Cl)cc1Cl)c1nc(-c2ccc(NC(=O)c3ccco3)cc2)no1 (stereo unspecified),-12.3%
20,Cc1cc(C)c2c(N)c(C(=O)c3ccccc3)oc2n1,2%
21,Cc1ccc(NC(=O)CCn2cnc3cc(C)c(C)cc32)cc1,-8.2%
22,Nc1ccccc1C#CCCCCO,-18.4%
23,CCN(C(=O)c1c(-c2ccccc2Cl)noc1C)C1CCCCC1,-10.1%
24,CC1CC(C)CN(S(=O)(=O)c2ccc(Oc3ccc([N+](=O)[O-])cc3)cc2)C1 (stereo unspecified),36.9%
25,CCN(C(=O)COC(=O)CSc1ccc([N+](=O)[O-])cc1)C1CCS(=O)(=O)C1 (stereo unspecified),-23.6%
26,CCOC(=O)C1=C(C)N(C)C(=S)NC1c1ccc(Cl)cc1Cl (stereo unspecified),-11.6%

row,Structure (SMILES),inhibition
1,CC1CCC(C(=O)NC(C(=O)N2CCN(c3ccccn3)CC2)C(C)C)CC1 (stereo unspecified),68% (active)
2,COc1ccccc1C(=O)NC(=S)Nc1ccc2[nH]c(=O)[nH]c2c1,-36.5%
3,CN(c1ncnc(N)c1[N+](=O)[O-])C1CCCCC1,80.2% (active)
4,COc1ccccc1NC(=O)CN1CCN(CC(=O)Nc2ccccc2Cl)CC1,-18.4%
5,O=C(C1COc2ccccc2O1)N1CCCC1 (stereo unspecified),9.4%
6,COc1ccc(CCNC(=O)c2cccs2)cc1OC,-51.6%
7,CC(=O)N1c2ccc(S(=O)(=O)N3CCC(C(=O)Nc4ccccn4)CC3)cc2CC1C (stereo unspecified),-41.4%
8,Cc1cc(NC(=O)C(C)SCC(=O)N(C)CC(=O)Nc2ccc(Br)cc2C)no1 (stereo unspecified),-22.8%
9,CCn1cc(Cl)c(C(=O)N2N=C(c3ccc4ccccc4c3)CC2c2ccccc2O)n1 (stereo unspecified),61.4% (active)
10,Oc1c(Cl)cc(Cl)cc1Sc1cc(Cl)cc(Cl)c1O,-35.5%
11,O=C(Cn1c(O)c(/C=C2\C=Nc3ccccc32)sc1=O)N1CCOCC1,12.6%
12,O/N=C/c1cccc[n+]1CCCCCC[n+]1ccccc1/C=N/O,27.1%
13,Cc1ccc(SCC(=O)Nc2cc([N+](=O)[O-])ccc2O)cc1,77.2% (active)
14,COCCn1c(=NC(=O)/C=C/c2ccccc2)sc2cc(NC(C)=O)ccc21,-16.2%
15,O=C(Nc1ccc(F)cc1)Nc1cc(OCC(F)(F)F)cc(OCC(F)(F)F)c1,84.5% (active)
16,NC(=S)N/N=C/c1ccc(C(F)(F)F)cc1,-16%
17,O=C1CC(c2cc(F)ccc2F)c2cc3c(cc2N1)CCC3 (stereo unspecified),64.2% (active)
18,N#CC(C#N)=C1C=CC=CN1/C(=C\c1ccco1)C(=O)c1ccc(Cl)cc1,104% (active)
19,Cc1ccc(/C=N/Nc2cccc(C(=O)O)c2)s1,4.1%
20,Cn1cc(Br)c(C(=O)N/N=C/c2cccc(OC3CSC3)c2)n1,0.1%
21,O=C(NNC(=O)c1ccccc1C(F)(F)F)c1csc(N2CCOCC2)n1,-87.8%
22,Cc1nc2ccc(NS(=O)(=O)c3ccc(F)cc3)cc2s1,7.8%
23,Fc1cccc2sc(Nc3nnc(-c4ccccc4)o3)nc12,52.7%
